# Source: PubChem BioAssay
# TGFb SMAD3 inh – blocks TGF-b signaling; HepG2 CAGA-GFP TGF-b/SMAD3 reporter, GFP fluorescence, 18 h; TGF-beta stimulated, 500 pg/mL final; Potency, µM (highest dose often 46.1 µM), for inactives: at the top dose activity, negative = inhibition, most hits filed as inhibitors; 1.2% of 410,000 active; further: potency means the concentration at half of the fitted maximal effect; on the % scale 0 is the no-effect control and ±100 the full control effect; nearly all actives have a fitted effect of over 65% in size
#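 Using HEPG2 CAGA-GFP reporter cells at 1000 cells/well, we pinned test compounds, stimulated with recombinant TGF-beta (500 pg/mL final) and measured total well GFP after 18 h.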
# HepG2 viability – counter-screen for TGF-b inhibitors: cytotoxicity in HepG2 cells | HepG2 CAGA-GFP viability, ATP luminescence, 18 h | Potency, µM (top dose mostly 46.1 µM), for inactives: top-dose activity change, negative = cytotoxicity, actives largely listed as cytotoxic | 0.76% of 410,000 active | AID 588856; further: potency means the concentration at half of the fitted maximal effect
#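 HepG2 CAGA-GFP cells (1000/well, DMEM with 1% FBS) received compound, then TGF-beta at 500 pg/mL final, and were incubated 18 hours at 37 degrees C. Viability was read by CellTiter-Glo luminescence. Media-only wells were set as complete cell-killing and DMSO as no toxicity.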
# DT40 TDP1 no CPT – qHTS for Inhibitors of human tyrosyl-DNA phosphodiesterase 1 (TDP1): qHTS in cells in absence of CPT | AID 686978, 2013 | DT40 Tdp1-/- hTDP1 cells, no CPT, ATP luminescence, 48 h | Potency, µM (doses to about 46.2 µM), inactives show at the top dose activity change, negative = growth inhibition, actives largely listed as inhibitors | 15% of 420,000 active; further: potency means the concentration at half of the fitted maximal effect; on the % scale 0 is the no-effect control and ±100 the full control effect; nearly all actives have a fitted effect of over 55% in size
#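 Growth of hTDP1-complemented DT40 Tdp1-knockout cells is measured by ATP luminescence after at least 48 hr compound exposure at 37 °C, with DMSO substituting for the 20 nM CPT used in the parallel screen.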
# IL1B secr inh – blocks inflammasome-driven IL-1 beta release; THP-1 LPS/ATP IL-1B secretion, AlphaLISA, 16 h; active compounds read low; activity change, % at 57.5 µM; 4.7% of 360,000 active; in the data active means activity change below about -50%; inconclusive means mostly about -30% to -49%; further: on the % scale 0 is the no-effect control and ±100 the full control effect
#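 THP-1 cells pretreated 1 hr with compounds (up to 57.5 uM final), then stimulated with LPS (250 ng/mL final) plus ATP (1.25 mM final); secreted IL-1B measured by AlphaLISA after 16 hr, decreased signal indicating inhibition.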
# DT40 TDP1 CPT – DT40-hTDP1 cell growth loss with CPT; chicken DT40 Tdp1-/-;hTDP1 cells + 20 nM CPT, ATP luminescence, 48 h; Potency, µM (titrated, usually from 46.2 µM), inactives show at the top dose activity change, negative = growth inhibition, actives largely listed as inhibitors; 12% of 420,000 active; further: potency means the concentration at half of the fitted maximal effect; on the % scale 0 is the no-effect control and ±100 the full control effect; nearly all actives have a fitted effect of over 55% in size
#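 Chicken DT40 Tdp1-/- cells stably complemented with human TDP1 were seeded at 400 cells/well in medium containing 20 nM camptothecin, exposed to pin-transferred compounds, and grown at 37 °C for at least 48 hr. Viability was read as ATP luminescence.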
# TDP1 block – blocks human tyrosyl-DNA phosphodiesterase 1 | Potency, µM (top dose mostly 130 µM), without a hit: top-dose activity change, negative = inhibition, hits mostly inhibitors | Q9NUW8 | recombinant TDP1, AlphaScreen DNA substrate cleavage | AID 485290 | 0.28% of 350,000 active; further: potency means the concentration at half of the fitted maximal effect; on the % scale 0 is the no-effect control and ±100 the full control effect; nearly all actives have a fitted effect of over 40% in size
# Target sequence (Q9NUW8 whole entry, looked up): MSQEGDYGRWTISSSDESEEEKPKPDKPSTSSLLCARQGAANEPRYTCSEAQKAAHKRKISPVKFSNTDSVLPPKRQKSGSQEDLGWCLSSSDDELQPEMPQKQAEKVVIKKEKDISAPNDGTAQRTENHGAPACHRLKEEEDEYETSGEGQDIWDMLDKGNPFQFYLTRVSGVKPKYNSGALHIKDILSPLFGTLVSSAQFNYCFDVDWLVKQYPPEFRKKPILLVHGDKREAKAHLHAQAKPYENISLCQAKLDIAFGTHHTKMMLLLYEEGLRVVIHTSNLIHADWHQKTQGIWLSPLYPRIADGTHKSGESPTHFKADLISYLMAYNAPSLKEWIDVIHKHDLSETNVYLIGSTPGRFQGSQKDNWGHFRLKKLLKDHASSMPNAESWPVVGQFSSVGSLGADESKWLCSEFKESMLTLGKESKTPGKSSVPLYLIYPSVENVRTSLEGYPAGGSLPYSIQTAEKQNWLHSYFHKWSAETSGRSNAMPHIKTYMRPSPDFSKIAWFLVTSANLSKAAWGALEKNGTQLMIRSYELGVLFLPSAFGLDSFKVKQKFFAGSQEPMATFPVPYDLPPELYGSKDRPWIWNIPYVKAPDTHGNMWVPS
#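 Steps: enzyme plus compound, 15 min RT; add biotin/phosphotyrosine-FITC oligonucleotide (15 nM final), react 5 min; add donor/acceptor beads (10 ug/ml final), 10 min; read AlphaScreen. Tdp1 at 1 nM final.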
# The depositor's hits bear a star; u = inconclusive; x = no result shown; [ ] = dose if it differs, or a comment. Compounds with a hit are over-represented: about 19% of the library has one in this group of screens. Unless noted, the call rests on the fitted dose curve; in most records, active means well fitted curve in the direction sought with a large enough effect; inconclusive means small, poorly fitted or top-dose-only effect, or another doubt; inactive means no such curve, though single readings can be large; an effect the other way counts as inactive or inconclusive.
SMILES,TGFb SMAD3 inh,HepG2 viability,DT40 TDP1 no CPT,IL1B secr inh,DT40 TDP1 CPT,TDP1 block
CCOC(=O)c1ccc(N(C(=O)c2ccccc2)c2ccccc2)cc1,u,-32%,u,x,-10%,x
O=C(C(Cc1ccccc1)N1C(=O)c2ccccc2C1=O)N1c2ccccc2CCc2ccccc21 (centres undefined),u,-6%,6.5µM*,-18,12µM*,-3%
COc1ccc(CC(=O)Nc2ccccc2-c2ccccc2)cc1OC,-2%,-7%,21µM*,-28,16µM*,11%
O=C(O)C1CCN(C(=O)CSc2nc3ccccc3c(=O)n2-c2ccc(Cl)cc2)CC1,22%,3%,19%,56,-8%,7%
CN1CCN(c2ncc3ncc(=O)n(C[C@H]4CCCO4)c3n2)CC1,x,x,-11%,x,-22%,x
C#CCOCCOCCOCCNc1nc(N2CCN(C(=O)[C@H](CCC(=O)O)n3cc([C@@H](N)[C@H](C)CC)nn3)CC2)nc(N2CCN(C(=O)[C@H](CCC(=O)O)n3cc([C@@H](N)CCSC)nn3)CC2)n1,-1%,-5%,1%,14,-7%,2%
COc1ccccc1C1CC(=O)NC(C)=C1C(=O)OC1CCCCCC1 (centres undefined),u,-4%,13µM*,x,21µM*,-5%
Cc1ccc(Nc2cc(-c3ccccc3)nc3ncnn23)cc1,-10%,-24%,u,-56*,u,x
COc1cccc2c1Oc1ncccc1N(C(=O)CCC(=O)NCc1ccc(N(C)C)cc1)C2,-1%,2%,-18%,x,u,-7%
CC(C)Oc1ccccc1OCCN(C)C,16%,15%,-16%,5,-14%,-1%
CCn1cc2nc(SCC(=O)Nc3cc(OC)ccc3OC)n(Cc3ccc(Cl)cc3)c(=O)c2n1,u,-1%,8.2µM*,x,12µM*,2%
CCOC(=O)c1ccc(NC(=O)C2C3CCCCC32)cc1 (centres undefined),11%,-3%,u,-64*,-25%,1%
Cc1cccc(-n2c(=O)c3c(c4cc(C)ccc4n3C)n(CC(=O)NCCC3=CCCCC3)c2=O)c1,-3%,-2%,u,x,u,3%
CSc1ncccc1C(=O)N1CCOc2ccc(C(C)(O)CCn3cccn3)cc2C1 (centres undefined),x,x,-2%,x,1%,x
OCC(O)C1OC(c2ccccc2)OC(CO)C1O (centres undefined),22%,2%,10%,11,1%,x
COc1ccccc1CNc1ncnc2cc(OC)c(OC)cc12,-17%,-35%,23µM*,-20,21µM*,8%
C=CCOc1c(Cl)cc(CNc2ccc(N(C)C)cc2)cc1OC,u,-65%,6.5µM*,0,6.5µM*,3%
CN(/N=C/c1ccccc1Cl)c1ncc(Cl)cc1C(F)(F)F,0%,-13%,-3%,32,2%,1%
O=C(COc1ccccc1)Nc1ccccc1C(=O)NC1CC1,0%,0%,u,-2,-8%,x
CCn1ccnc1CN1CCc2c([nH]c3ccccc23)C1C1CCCCC1 (centres undefined),6%,6%,26µM*,29,u,12%
C/C(=N\NC(=O)C1CC1)c1ccc(OC(F)F)cc1,7%,0%,4%,-20,-1%,4%[0.0935 µM]
CC(=O)n1nc(-c2ccc(C)cc2)nc1NCc1ccc(F)cc1,-5%,-6%,-22%,-27,0%,-8%
